Measured values: PubChem BioAssay AID1645855 (Buhrlage Lab, Dana-Farber Cancer Institute and Novartis …, 2021)
About 3,100 (6.6%) of roughly 47,000 compounds were called active. Rule as the data show it: active = inhibition above about 30%; inactive = the rest. This excerpt belongs to a sample that is enriched for actives.

The molecules below were run against Ubiquitin carboxyl-terminal hydrolase 17-like protein 5 (Homo sapiens) (UniProt A8MUK1) (assay: blocks human USP17 ubiquitin-rhodamine cleavage (AID 1645855)). Conditions: purified USP17, Ub-rhodamine cleavage fluorescence, 3 h; at 50 µM; hits give high values.
Chain of Ubiquitin carboxyl-terminal hydrolase 17-like protein 5 (Homo sapiens) (A8MUK1 whole entry, looked up): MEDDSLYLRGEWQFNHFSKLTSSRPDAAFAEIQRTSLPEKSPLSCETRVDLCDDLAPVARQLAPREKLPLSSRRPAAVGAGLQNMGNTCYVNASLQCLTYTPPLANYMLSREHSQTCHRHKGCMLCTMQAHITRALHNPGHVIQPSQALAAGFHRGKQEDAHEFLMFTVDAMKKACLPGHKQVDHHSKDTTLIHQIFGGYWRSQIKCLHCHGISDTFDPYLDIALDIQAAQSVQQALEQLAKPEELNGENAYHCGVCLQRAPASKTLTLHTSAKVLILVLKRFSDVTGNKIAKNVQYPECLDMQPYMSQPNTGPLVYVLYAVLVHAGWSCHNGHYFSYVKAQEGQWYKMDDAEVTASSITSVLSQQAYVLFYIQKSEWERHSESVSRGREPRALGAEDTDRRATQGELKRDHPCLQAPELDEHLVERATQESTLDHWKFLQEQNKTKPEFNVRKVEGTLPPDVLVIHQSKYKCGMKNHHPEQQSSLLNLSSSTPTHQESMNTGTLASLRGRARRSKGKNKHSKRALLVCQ

Row | SMILES | inhibition
1 | CC(=O)N1CCCC(c2ccnc(Nc3ccccn3)n2)C1 (stereo not given) | 6.44% (inactive)
2 | CC(=O)Nc1ccc(-n2cnc(C(=O)N3CCN(c4cccc(C)c4)CC3)c2)nc1 | -7.95% (inactive)
3 | Cc1ccc(NC(=O)c2ccc3c(c2)N(S(C)(=O)=O)CC3)cc1C | -24.5% (inactive)
4 | COc1ccc(-c2noc(-c3cc4c(COC(C)=O)cnc(C)c4oc3=O)n2)cc1 | -158% (inactive)
5 | Cn1cc(-c2nc(C(=O)Nc3ccc(F)cc3)cs2)c2cccnc21 | 59.4% (active)
6 | CCC(=O)c1ccc(OCC(=O)Nc2ccc3nc(C)sc3c2)cc1 | 5.34% (inactive)
7 | Cc1ocnc1C(=O)N[C@@H]1C[C@@H](Oc2ccccc2)[C@H](O)[C@H]1N1CCOCC1 | 9.29% (inactive)
8 | COc1ccc(-c2nc(-c3cccs3)no2)cc1OC | -2.65% (inactive)
9 | O=C(Cn1cccc(-c2nc(-c3ccccc3)no2)c1=O)Nc1ccccc1F | 33% (active)
10 | c1cc(CNCc2ccc3c(c2)OCO3)ccn1 | 0.475% (inactive)
11 | COc1ccc(CN(C)c2ccc(S(=O)(=O)Nc3ccccn3)cn2)cc1 | 6.32% (inactive)
12 | Cc1cc(N2CCCC2)ccc1CN1CCCC(c2nnc3n2CCNCC3)C1 (stereo not given) | -63.9% (inactive)
13 | COc1ccccc1CNC(=O)C1CCN(S(C)(=O)=O)c2ccccc2O1 (stereo not given) | 1.45% (inactive)
14 | COc1ccc(CNC(=O)CSc2nnc3c4ccccc4nc(-c4ccco4)n23)cc1 | -17% (inactive)
15 | Cn1cc(CCNC(=O)c2cc3ccccc3[nH]2)c2cccnc21 | -17.1% (inactive)
16 | Cc1cnc(N2CCC3(CC2)[C@@H]2CN(Cc4cccnc4)C[C@@H]2C(=O)N3C)nc1 | -34.9% (inactive)
17 | CN1[C@@H](CCC(=O)N2CCN(c3ccccc3)CC2)CNC(=O)[C@H]2NCC[C@H]21 | 7.19% (inactive)
18 | COc1cnc(-c2ccccn2)nc1Sc1ccc(Cl)cc1Cl | -0.938% (inactive)
19 | O=C(Cn1c(=O)n(Cc2ccc3c(c2)OCO3)c(=O)c2cccnc21)Nc1ccc(F)cc1 | 14.6% (inactive)
20 | COc1ccc(-c2ocnc2C(=O)NCc2ccc(OC)c(OC)c2)cc1 | -0.808% (inactive)
21 | Cn1c(=O)n(CCCO)c(=O)c2c1nc1n2CCCN1c1ccccc1 | 9.32% (inactive)
22 | CCS(=O)(=O)Nc1cc(S(=O)(=O)Nc2cc(Cl)ccc2Cl)ccc1N1CCOCC1 | -13% (inactive)
23 | CC(C)Oc1ccc(CNC(=O)C2CCCN(c3ccc(N4CCOCC4)nn3)C2)cc1 (stereo not given) | -6.08% (inactive)

Row | SMILES | inhibition
24 | Cc1ccc2cc(CNc3ccccc3)c(=O)n(CC(=O)Nc3ccccc3C)c2c1 | 84.2% (active)
25 | O=C(c1noc2c1CCCC2)N1CCCC(c2ccn[nH]2)C1 (stereo not given) | 0.07% (inactive)
26 | CC1=C(C(=O)Nc2ccccc2)C(c2cccnc2)n2nc(CCCO)nc2N1 (stereo not given) | -9.97% (inactive)
27 | CC(C)c1nnc(NC(=O)C2CC(=O)N(CCc3ccc(F)cc3)C2)s1 (stereo not given) | 5.74% (inactive)
28 | O=C(CC(NCc1cccnc1)C(=O)O)Nc1ccccc1 (stereo not given) | 6.61% (inactive)
29 | O=C(Nc1ccc2oc(-c3ccccc3)nc2c1)c1cccc(-n2cnnc2)n1 | -0.426% (inactive)
30 | O=C(Cn1c(=O)n(Cc2ccc3c(c2)OCO3)c(=O)c2ccccc21)NCc1ccco1 | 23% (inactive)
31 | O=S(Cc1cc(Sc2ccccc2)nc(-c2ccccn2)n1)c1ccc(Cl)cc1 (stereo not given) | -9.57% (inactive)
32 | Nc1nc(COC(=O)c2ccoc2)nc(Nc2ccccc2)n1 | -3.92% (inactive)
33 | O=C1C(O)=C(c2ccc(O)c(O)c2)C(=O)C(O)=C1c1ccccc1 | 57.3% (active)
34 | O=c1c2cnc(N3CCOCC3)nc2ccn1CCc1ccccc1 | 71.6% (active)
35 | CC(C)c1ccc(S(=O)(=O)N[C@H](C)C(=O)NCc2cscn2)cc1 | 6.37% (inactive)
36 | CCSc1nc(-c2ccccc2)nc2sc3c(c12)CC(C)(C)OC3 | -11.1% (inactive)
37 | CCC(C(=O)Nc1cc(=O)[nH]c2nc(CCc3ccccc3)nn12)c1ccccc1 (stereo not given) | 2.97% (inactive)
38 | CCCC(=O)N1CCC(c2cc(=O)[nH]c(-c3ccccn3)n2)C1 (stereo not given) | -51.9% (inactive)
39 | Cc1sc(NC(=O)CCc2ccccc2)nc1-c1ccc2c(c1)N(C)C(=O)CO2 | -15.7% (inactive)
40 | COc1cccc(N2CCN(C(=O)C3CCN(c4ncnc5onc(C)c45)CC3)CC2)c1 | -20.4% (inactive)
41 | Cc1nc(SCc2ccc([N+](=O)[O-])cc2)c2oc3ccccc3c2n1 | 12.4% (inactive)
42 | CNc1nc2c(c(=O)n1-c1ccccc1)CN(C(=O)c1ccc3ccccc3c1)CC2 | 1.41% (inactive)
43 | Cn1c(CCN2CCCC2)nc2cc(NC(=O)c3cccc([N+](=O)[O-])c3)ccc21 | 16.8% (inactive)
44 | NC(=O)c1c(NC(=O)c2ccccc2Oc2ccccc2)sc2c1CCN(Cc1ccccc1)C2 | 30.4% (active)
45 | CC(C)(C)C(=O)Cn1c(=O)n(Cc2ccco2)c(=O)c2ccccc21 | -6.03% (inactive)
46 | Cc1ccccc1NC(=O)CSc1nnc(C2CC2)n1Cc1ccccc1 | -1.39% (inactive)

Row | SMILES | inhibition
47 | CC(C)OCCCn1c(=O)c2ccccc2n2c(CCC(=O)NCCN3CCN(c4cccc(Cl)c4)CC3)nnc12 | 8.41% (inactive)
48 | Cc1ccccc1CNC(=O)C1CCN(c2cnc3nccnc3c2)CC1 | -13% (inactive)
49 | N#Cc1ccc(NC(=O)Nc2cccn(Cc3ccccc3F)c2=O)cc1 | 93.3% (active)
50 | O=C(Cc1cccc2ccccc12)Nc1nc2ccc(F)cc2s1 | 23.9% (inactive)
51 | CCOC(=O)c1cc(C)nc2c1c(=O)n(Cc1nc(-c3ccccc3)oc1C)c(=O)n2C | -6.3% (inactive)
52 | CC(C)(C)c1nn(-c2ccccc2)c2[nH]c(=O)c(CNCCc3ccccc3)cc12 | 31.9% (active)
53 | CC(C)(C)C(=O)Nc1ccc(SCc2nnc(-c3ccccc3)o2)cc1 | 2.2% (inactive)
54 | CC(=O)Nc1ccc(S(=O)(=O)NCc2ccc(C(=O)NCc3ccc(C)cc3)cc2)cc1 | 52.9% (active)
55 | COC(=O)COc1cccc2c(=O)n(CC(=O)N3CCc4ccccc43)ccc12 | 35.8% (active)
56 | Cc1noc(C)c1CC(=O)N1CCN(c2ccccc2F)CC1 | 20.5% (inactive)
57 | Cc1ccc(NC(=O)CCn2cnc3c2c(=O)n(C)c(=O)n3C)cc1 | -13% (inactive)
58 | O=C(NCc1ccccc1)c1nc[nH]c1C(=O)NCc1cccc(C(F)(F)F)c1 | -0.00262% (inactive)
59 | Cc1ccc(Cc2nnc(C(=O)NC(C)c3ccccc3)o2)cc1 (stereo not given) | 4.41% (inactive)
60 | Cc1ccc(CSc2nnc(/C=C/c3ccccc3)o2)cc1 | 39.9% (active)
61 | O=C(Nc1c(C(=O)N2CCOCC2)oc2ccccc12)c1ccccc1F | -1.41% (inactive)
62 | CCN(CC)c1nc2ccccc2nc1C(=O)Nc1ccc(N2CCOCC2)cc1 | -6.91% (inactive)
63 | CN1CC(=O)N(C2CCCNC2)Cc2c(NC3CCc4ccccc43)ncnc21 (stereo not given) | 50.3% (active)
64 | CCC(C)Cc1ccc2c(c1O)C(=O)OC(CC(\C=C/C=C\C=C\c1coc(CC(O)C(C)C(O)CC)n1)OC)C2 (stereo not given) | 14.5% (inactive)
65 | O=C(COc1ccc2oc3c(c2c1)CCCC3)Nc1ccccn1 | 70.8% (active)
66 | O=C(c1cc2ccccc2[nH]1)N1CCCC2(COCCN(c3cccnc3)C2)C1 (stereo not given) | 16.4% (inactive)
67 | O=C(CCc1nc2sc3c(c2c(=O)[nH]1)CCCC3)Nc1ccc(F)cc1 | 2.56% (inactive)
68 | CCNC(=O)c1cccc(Nc2c(-c3ccc(Cl)cc3)nc3cnccn23)c1 | -21.3% (inactive)
69 | O=C(CCc1nnc2n(CCc3ccccc3)c(=O)c3ccccc3n12)NCCN1CCCC1 | 13.7% (inactive)

Row | SMILES | inhibition
70 | O=C(NCC(c1ccccc1)N1CCCCC1)c1cc(-c2cccs2)on1 (stereo not given) | -11.5% (inactive)
71 | CSc1cccc(NC(=O)CC(=O)Nc2ccc3nc4n(c(=O)c3c2)CCCCC4)c1 | 34.4% (active)
72 | Cc1cc(N2CCOCC2)nc2ccc(NC(=O)CCC(=O)N3CCN(c4ccccn4)CC3)cc12 | -15.4% (inactive)
73 | Cc1ccc(CS(=O)(=O)c2cn(CC(=O)N3CCCCC3)c3ccccc23)cc1 | -20.5% (inactive)
74 | CCc1cccc(C)c1NC(=O)C1=Cc2cc(OC)ccc2OC1 | -6.4% (inactive)
75 | COc1cc(OC)cc(-c2nnc(NC(=O)c3ccc([N+](=O)[O-])o3)o2)c1 | 51.3% (active)
76 | Cc1nc(C2CCN(S(C)(=O)=O)CC2)nc2c1CCC(=O)N2CC(C)C | -7.01% (inactive)
77 | COc1ccccc1CNCc1c(C(=O)O)c(C)n(-c2ccccc2)c1C | 6.79% (inactive)
78 | Cc1ccc(C)c(N2CCN(C(=O)CCC(=O)Nc3ccc4nc(N5CCN(C)CC5)cc(C)c4c3)CC2)c1 | -11.5% (inactive)
79 | CN1CCN(c2ncc3c(=O)n(Cc4ccccn4)ccc3n2)CC1 | 11.4% (inactive)
80 | C\C=C(/C=C(C)/C=C(C)/C=C/C=C(\C)C(=O)[C@]12O[C@H]1[C@@](O)(CCO)NC2=O)C(=O)OC | -48.6% (inactive)
81 | COc1ccc(OC)c(NC(=O)C(Cc2c[nH]c3ccccc23)N2CCS(=O)(=O)CC2)c1 (stereo not given) | 3.96% (inactive)
82 | CNC(=O)c1sc2nccnc2c1C1CCN(c2ccncn2)CC1 | -8.22% (inactive)
83 | CNC(=O)C1CCN(c2nc3ccc(-c4ccccc4F)nc3s2)CC1 | 15.7% (inactive)
84 | CCOc1ccc(NC(=O)Cn2cc(C(=O)c3ccc(Cl)cc3)c(=O)c3cc(OC)ccc32)cc1 | 57.1% (active)
85 | COc1ccc(CNC(=O)c2cccc3cccnc23)cc1 | 40.3% (active)
86 | COc1ccc(NC(=O)CSc2cn(CC(=O)N3CCCC3)c3ccccc23)cc1 | 7.65% (inactive)
87 | CCCCOc1ccc(-c2nnc(-c3ccccc3Br)s2)cc1 | 4.93% (inactive)
88 | COCCNC(=O)C(Cc1ccccc1)N1Cc2ccccc2C1=O (stereo not given) | 4.85% (inactive)
89 | CCOc1nc2cccnc2n(CC(=O)Nc2ccc(F)cc2F)c1=O | -5.53% (inactive)
90 | O=C(NCCC1=CCCCC1)c1ccc(-c2noc(-c3ccccc3)n2)s1 | 2.81% (inactive)
